Assay results taken from the supplement of paper PMC10849652.
Of roughly 8,800 targets only a part is listed; those with a hit were picked by preference. About 0.5% of all pairs of compound and target were hits.

Columns and labels:
Assay in all cases: log2 fold change, soluble protein after heating vs DMSO (PISA); higher = thermal stabilisation; K562 lysate, 10 uM; active = over 0.2 and 3.5 SD of the protein, either way, in both replicates (recomputed)
[1] = compound: C1=CC=C(C=C1)[C@H](COC2=CC3=C(C=C2)NC(=O)N3)NC(=O)C4=CC=CN(C4=O)CC5=CC(=C(C=C5)F)F
Outline: (§1)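 The values are log-two fold changes in thermal stability compared with solvent controls and come from duplicates. They were obtained by TMTpro 16plex LC-MS/MS, with channel sums equalised, on the supernatant after 21,000xg for 90 min. That supernatant came from crude K562 extract at 1 mg/mL protein treated with 10 μM compound for 30 min, heated for 3 min across 48°C-58°C, pooled and brought to 0.5% NP-40 at 4°C.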

[2] = compound: CC1=C(SC2=C1C(=N[C@H](C3=NN=C(N32)C)CC(=O)N)C4=CC=C(C=C4)Cl)C
Outline: as §1

[3] = compound: CC1=C2C(=CC=C1)N=C(N(C2=O)C3=CC=CC=C3C)CN4C=NC5=C(N=CN=C54)N
Outline: as §1

[4] = compound: Cc1sc2c(c1C)C(c1ccc(Cl)cc1)=N[C@@H](CC(=O)OC(C)(C)C)c1nnc(C)n1-2
Outline: as §1

[5] = compound: c1ccc([C@@H]2C[C@H]2NC2CCNCC2)cc1
Outline: as §1

Measured: log2 fold change

CCP110 (UniProt O43303)
Chain of UniProt O43303 (O43303 whole entry, looked up): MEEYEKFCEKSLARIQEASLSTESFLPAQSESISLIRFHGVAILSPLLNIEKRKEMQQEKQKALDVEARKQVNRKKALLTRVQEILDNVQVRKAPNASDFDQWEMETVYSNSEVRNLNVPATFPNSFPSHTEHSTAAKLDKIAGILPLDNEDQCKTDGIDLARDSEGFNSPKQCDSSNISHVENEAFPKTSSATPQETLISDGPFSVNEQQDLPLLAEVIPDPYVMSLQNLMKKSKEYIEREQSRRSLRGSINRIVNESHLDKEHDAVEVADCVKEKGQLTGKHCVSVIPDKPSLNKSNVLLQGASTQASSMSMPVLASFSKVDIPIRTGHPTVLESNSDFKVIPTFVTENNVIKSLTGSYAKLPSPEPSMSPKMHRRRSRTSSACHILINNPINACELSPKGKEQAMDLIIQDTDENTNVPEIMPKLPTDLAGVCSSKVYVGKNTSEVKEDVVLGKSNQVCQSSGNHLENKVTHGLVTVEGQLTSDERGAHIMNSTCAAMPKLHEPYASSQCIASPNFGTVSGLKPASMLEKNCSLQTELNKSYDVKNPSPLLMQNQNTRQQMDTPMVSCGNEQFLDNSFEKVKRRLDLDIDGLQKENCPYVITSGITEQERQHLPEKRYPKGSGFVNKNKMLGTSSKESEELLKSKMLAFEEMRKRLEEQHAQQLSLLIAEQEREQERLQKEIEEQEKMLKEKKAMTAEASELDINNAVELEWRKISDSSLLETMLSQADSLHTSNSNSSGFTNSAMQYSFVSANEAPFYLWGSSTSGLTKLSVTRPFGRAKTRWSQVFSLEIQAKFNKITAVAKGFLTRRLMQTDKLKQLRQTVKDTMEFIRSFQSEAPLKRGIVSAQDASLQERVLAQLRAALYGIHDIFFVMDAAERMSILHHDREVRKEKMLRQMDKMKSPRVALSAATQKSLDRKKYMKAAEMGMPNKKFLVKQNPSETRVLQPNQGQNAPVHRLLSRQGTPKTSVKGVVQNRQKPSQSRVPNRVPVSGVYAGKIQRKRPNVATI
inactive: [1] -0.026 | [2] 0.093 | [3] 0.104 | [4] -0.143

CAMK2B (UniProt Q13554)
Chain of UniProt Q13554 (Q13554 whole entry, looked up): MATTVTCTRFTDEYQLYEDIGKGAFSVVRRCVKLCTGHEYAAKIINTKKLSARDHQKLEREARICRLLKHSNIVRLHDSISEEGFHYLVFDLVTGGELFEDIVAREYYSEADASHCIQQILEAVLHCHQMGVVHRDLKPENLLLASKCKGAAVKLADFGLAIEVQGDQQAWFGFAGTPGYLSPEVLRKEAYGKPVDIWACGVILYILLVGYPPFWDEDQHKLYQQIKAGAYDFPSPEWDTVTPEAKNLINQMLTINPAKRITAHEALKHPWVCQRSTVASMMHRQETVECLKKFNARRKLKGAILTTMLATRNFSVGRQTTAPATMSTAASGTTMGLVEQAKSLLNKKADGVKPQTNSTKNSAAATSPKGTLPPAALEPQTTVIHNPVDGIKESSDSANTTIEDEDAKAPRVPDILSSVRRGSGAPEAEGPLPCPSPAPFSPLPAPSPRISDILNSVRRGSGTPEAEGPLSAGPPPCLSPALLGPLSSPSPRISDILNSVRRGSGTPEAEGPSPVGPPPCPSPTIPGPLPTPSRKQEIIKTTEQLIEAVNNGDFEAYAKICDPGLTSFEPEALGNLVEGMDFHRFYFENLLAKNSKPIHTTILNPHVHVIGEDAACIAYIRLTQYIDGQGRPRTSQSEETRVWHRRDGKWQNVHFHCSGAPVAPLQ
inactive: [1] 0.036 | [2] -0.052 | [3] -0.032 | [4] -0.056 | [5] -0.091

CDC25C (UniProt P30307)
Chain of UniProt P30307 (P30307 whole entry, looked up): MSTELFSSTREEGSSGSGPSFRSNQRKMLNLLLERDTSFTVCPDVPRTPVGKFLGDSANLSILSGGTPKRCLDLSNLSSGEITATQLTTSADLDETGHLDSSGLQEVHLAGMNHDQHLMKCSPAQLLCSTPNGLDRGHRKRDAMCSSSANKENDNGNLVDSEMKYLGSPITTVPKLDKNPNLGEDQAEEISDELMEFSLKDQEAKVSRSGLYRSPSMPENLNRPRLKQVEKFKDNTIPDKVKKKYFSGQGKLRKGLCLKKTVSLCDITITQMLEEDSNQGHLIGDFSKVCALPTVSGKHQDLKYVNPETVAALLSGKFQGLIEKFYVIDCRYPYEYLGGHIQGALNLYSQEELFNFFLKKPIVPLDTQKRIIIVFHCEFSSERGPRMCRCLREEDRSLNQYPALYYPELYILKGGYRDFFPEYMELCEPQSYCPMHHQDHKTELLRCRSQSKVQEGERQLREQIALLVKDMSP
inactive: [1] 0.018 | [2] -0.011 | [3] 0.023 | [4] 0.07 | [5] 0.027

ATP6V1B1 (UniProt P15313)
Chain of UniProt P15313 (P15313 whole entry, looked up): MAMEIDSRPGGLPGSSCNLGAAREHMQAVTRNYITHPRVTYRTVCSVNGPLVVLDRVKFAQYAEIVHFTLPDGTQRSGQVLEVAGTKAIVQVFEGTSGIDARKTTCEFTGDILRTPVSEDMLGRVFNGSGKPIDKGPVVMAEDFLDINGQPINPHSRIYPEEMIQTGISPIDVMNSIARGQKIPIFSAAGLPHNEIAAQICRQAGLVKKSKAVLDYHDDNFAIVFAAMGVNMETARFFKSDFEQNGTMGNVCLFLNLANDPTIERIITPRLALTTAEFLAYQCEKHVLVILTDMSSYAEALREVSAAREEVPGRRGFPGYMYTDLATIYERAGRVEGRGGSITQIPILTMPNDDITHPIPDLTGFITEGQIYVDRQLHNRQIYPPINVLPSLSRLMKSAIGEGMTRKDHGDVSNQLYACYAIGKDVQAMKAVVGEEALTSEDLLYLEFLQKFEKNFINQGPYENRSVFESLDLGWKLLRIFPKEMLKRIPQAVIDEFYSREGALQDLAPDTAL
inactive: [1] 0.023 | [2] 0.004 | [3] 0.004 | [4] -0.023 | [5] -0.157

CDK5RAP2 (UniProt Q96SN8)
inactive: [1] 0.018 | [2] 0.038 | [3] 0.041 | [4] -0.026 | [5] 0.072

C2CD5 isoform 3 (UniProt Q86YS7)
Chain of UniProt Q86YS7 (Q86YS7 whole entry, looked up): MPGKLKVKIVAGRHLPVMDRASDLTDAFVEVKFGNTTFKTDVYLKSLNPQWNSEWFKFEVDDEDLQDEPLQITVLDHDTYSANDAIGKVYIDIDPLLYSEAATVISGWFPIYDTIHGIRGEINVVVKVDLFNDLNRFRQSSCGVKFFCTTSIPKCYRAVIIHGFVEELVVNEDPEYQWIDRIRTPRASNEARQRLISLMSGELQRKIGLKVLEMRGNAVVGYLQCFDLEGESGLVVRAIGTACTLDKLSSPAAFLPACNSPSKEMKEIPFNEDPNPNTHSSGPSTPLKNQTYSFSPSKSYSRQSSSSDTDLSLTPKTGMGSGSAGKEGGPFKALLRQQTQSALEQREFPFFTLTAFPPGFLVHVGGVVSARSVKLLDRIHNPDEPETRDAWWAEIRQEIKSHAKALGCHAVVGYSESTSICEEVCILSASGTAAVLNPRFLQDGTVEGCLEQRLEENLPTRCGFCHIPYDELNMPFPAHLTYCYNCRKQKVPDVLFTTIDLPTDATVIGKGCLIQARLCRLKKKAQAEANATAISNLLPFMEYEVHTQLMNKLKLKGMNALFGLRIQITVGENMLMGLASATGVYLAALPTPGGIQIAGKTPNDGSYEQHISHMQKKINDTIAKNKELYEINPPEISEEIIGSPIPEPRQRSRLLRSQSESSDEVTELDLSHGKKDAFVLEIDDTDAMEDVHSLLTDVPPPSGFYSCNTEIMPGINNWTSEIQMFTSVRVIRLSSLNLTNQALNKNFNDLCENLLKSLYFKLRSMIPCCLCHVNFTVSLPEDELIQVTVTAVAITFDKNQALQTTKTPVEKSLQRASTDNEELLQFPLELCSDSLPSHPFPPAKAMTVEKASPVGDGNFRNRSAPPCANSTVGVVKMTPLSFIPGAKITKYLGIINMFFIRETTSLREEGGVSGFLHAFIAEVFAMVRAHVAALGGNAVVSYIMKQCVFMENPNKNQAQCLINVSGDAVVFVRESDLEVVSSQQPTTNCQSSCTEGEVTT
inactive: [1] 0.015 | [2] 0.059 | [3] 0.014 | [4] -0.009 | [5] -0.169

BCKDHB (UniProt P21953)
Chain of UniProt P21953 (P21953 whole entry, looked up): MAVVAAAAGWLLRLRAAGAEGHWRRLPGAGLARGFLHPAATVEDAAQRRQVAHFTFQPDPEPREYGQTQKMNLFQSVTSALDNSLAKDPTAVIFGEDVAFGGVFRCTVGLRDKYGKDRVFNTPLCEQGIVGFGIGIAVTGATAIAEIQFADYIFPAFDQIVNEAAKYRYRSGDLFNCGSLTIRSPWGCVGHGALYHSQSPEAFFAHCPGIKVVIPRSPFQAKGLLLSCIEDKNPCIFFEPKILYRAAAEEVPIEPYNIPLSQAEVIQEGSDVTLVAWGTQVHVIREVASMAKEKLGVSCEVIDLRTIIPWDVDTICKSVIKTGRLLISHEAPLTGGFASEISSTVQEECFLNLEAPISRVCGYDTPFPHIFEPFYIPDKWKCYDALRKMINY
inactive: [1] 0.027 | [2] 0.023 | [3] 0.09 | [4] 0.074 | [5] 0.119

CDK1 (UniProt P06493)
Chain of UniProt P06493 (P06493 whole entry, looked up): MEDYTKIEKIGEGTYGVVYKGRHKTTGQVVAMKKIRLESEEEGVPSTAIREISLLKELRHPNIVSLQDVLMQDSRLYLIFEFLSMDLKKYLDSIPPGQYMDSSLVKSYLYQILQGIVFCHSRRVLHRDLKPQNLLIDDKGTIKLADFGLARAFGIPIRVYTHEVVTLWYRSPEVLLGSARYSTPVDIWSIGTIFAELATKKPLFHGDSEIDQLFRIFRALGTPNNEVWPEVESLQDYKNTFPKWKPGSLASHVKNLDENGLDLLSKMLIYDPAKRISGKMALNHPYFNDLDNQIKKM
inactive: [1] 0.037 | [2] -0.009 | [3] 0.042 | [4] 0.021 | [5] 0.018

ATAD3B (UniProt Q5T9A4)
Chain of UniProt Q5T9A4 (Q5T9A4 whole entry, looked up): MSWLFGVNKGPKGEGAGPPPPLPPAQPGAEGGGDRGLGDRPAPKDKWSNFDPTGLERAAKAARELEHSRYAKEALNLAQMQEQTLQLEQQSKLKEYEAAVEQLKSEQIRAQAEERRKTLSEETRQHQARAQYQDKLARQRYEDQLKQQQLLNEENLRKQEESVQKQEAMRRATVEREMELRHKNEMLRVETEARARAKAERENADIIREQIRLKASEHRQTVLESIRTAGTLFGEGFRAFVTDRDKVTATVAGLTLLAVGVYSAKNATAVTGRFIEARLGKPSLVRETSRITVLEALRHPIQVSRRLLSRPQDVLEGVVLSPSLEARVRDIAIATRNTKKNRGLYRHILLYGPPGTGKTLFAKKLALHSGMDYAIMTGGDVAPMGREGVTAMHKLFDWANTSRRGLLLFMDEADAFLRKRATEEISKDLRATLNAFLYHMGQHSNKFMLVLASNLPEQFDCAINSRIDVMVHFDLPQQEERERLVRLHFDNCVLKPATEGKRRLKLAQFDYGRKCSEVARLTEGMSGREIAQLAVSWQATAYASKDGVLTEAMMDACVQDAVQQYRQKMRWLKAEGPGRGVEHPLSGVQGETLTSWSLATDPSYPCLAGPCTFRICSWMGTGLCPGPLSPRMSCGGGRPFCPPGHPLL
inactive: [1] 0.082 | [2] -0.033 | [3] -0.021 | [4] 0.047 | [5] 0.172
